# Laboratory results as given in PubChem BioAssay AID1063 (University of Pittsburgh Molecular Library Screening Center, 2008).
# About 18,000 (9%) of roughly 200,000 compounds were called active. This is one part of a sample in which actives are shown more often than they occur. No stated cut-off is given here; in the data, active means inhibition above about 50%; inactive means the rest.
# Assay: antileishmanial activity against promastigotes – primary screen (AID 1063);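 further: promastigotes grown with compound for 44 hours at 28 °C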
# Conditions: Leishmania major promastigotes, resazurin fluorescence viability; at 10 µM; hits give high values
row,SMILES,inhibition
1,O=S(=O)(Nc1ncccn1)c1ccc(NS(=O)(=O)c2cccc(Cl)c2Cl)cc1,-9.09% (inactive)
2,CC(Oc1ccc(Br)cc1Br)C(=O)NC1CCCC1 (stereo not given),-1.48% (inactive)
3,NS(=O)(=O)c1ccc(NC(=O)/C=C/c2ccccc2Cl)cc1,0.13% (inactive)
4,CC(C)c1nccn1S(=O)(=O)c1cc([N+](=O)[O-])ccc1Cl,25.1% (inactive)
5,CCOC(=O)Cc1csc(SCC(=O)NC(C)C23CC4CC(CC(C4)C2)C3)n1 (stereo not given),98.6% (active)
6,O=C(COC(=O)c1c2c(nc3ccccc13)CCCC2)c1ccc(Br)s1,96.8% (active)
7,CCOc1ccc(-n2c(SCC(=O)NC3CCS(=O)(=O)C3)nnc2-c2cccnc2)cc1 (stereo not given),-3.53% (inactive)
8,OC(COc1cccc(OCC(O)CN2CCCC2)c1)CN1CCCC1 (stereo not given),-2.43% (inactive)
9,CN(C)S(=O)(=O)c1cccc(NC(=S)N/N=C/C(=O)c2ccccc2)c1,2.84% (inactive)
10,Cc1cc(C)nc(N2CCC(C(=O)Nc3ccc4c(c3)OCCO4)CC2)n1,-3.98% (inactive)
11,Cc1[nH][nH]c(=O)c1C(c1ccc(-c2ccc(Cl)cc2)o1)c1c(C)[nH][nH]c1=O,100% (active)
12,COc1ccccc1NC(=O)C[n+]1ccccc1,-3.72% (inactive)
13,CCOc1cc(NC(=S)NCCCOC)c(OCC)cc1NC(=O)c1ccco1,36.4% (inactive)
14,COc1ccc(NC(=O)NC2CC3CCCC(C2)N3Cc2ccccc2)cc1 (stereo not given),66.9% (active)
15,CCN(CC)C(=O)C(=O)c1cn(CC(=O)NCc2ccc3c(c2)OCO3)c2ccccc12,-5.27% (inactive)
16,COc1ccc2c(CN3CCN(S(=O)(=O)c4cccs4)CC3)cc(=O)oc2c1,2.99% (inactive)
17,C/C(=N\NC(=O)c1cc2c(s1)CCC(C)C2)c1cccnc1 (stereo not given),13% (inactive)
18,C=CCn1c(=NC(=O)c2cccs2)sc2cc(NC(C)=O)ccc21,9.06% (inactive)
19,CCc1ccc(CNC(=O)C2CCCN(c3nc4ccccc4o3)C2)cc1 (stereo not given),0.6% (inactive)
20,COc1ccc(/C=N/NC(=O)c2ccncc2)cc1CN1CCCc2ccccc21,63.4% (active)
21,CC(/C=N/NC(=O)c1ccncc1)=C\c1ccco1,-2.49% (inactive)
22,CCC(=O)Nc1ccc2nc(C)n(Cc3ccccc3Cl)c(=O)c2c1,4.75% (inactive)
23,OCC(O)CN(c1ccccc1)c1ccccc1 (stereo not given),-1.63% (inactive)
24,CCOc1cc(CNCCN(C)C)c(Cl)cc1OCC(=O)NCCc1ccccc1,99% (active)
25,COCC1CCCN(Cc2nc(-c3ccc4c(c3)OCO4)no2)C1 (stereo not given),0.34% (inactive)
26,O=C1OCC2=C1C(c1ccccc1)CC(=O)N2c1cccc(F)c1 (stereo not given),7.11% (inactive)
27,CCOc1ccccc1N1CCN(C(=O)COc2ccc3c(C)cc(=O)oc3c2)CC1,43.7% (inactive)
28,Cc1ccc(NC(=O)Cn2nc(C)c3ccccc3c2=O)c(C)c1,34.8% (inactive)
29,O=C(CCC(=O)N1CCN(S(=O)(=O)c2ccccc2)CC1)NC1CCCc2ccccc21 (stereo not given),1.14% (inactive)
30,Cc1ccc(CN2CCN(Cc3ccccc3-c3ccco3)CC2CCO)o1 (stereo not given),3.16% (inactive)
